The full list was thinned out, with hits kept by preference.
VDR inh = inhibitors of human vitamin D receptor | VDR-SRC2-3 peptide fluorescence polarization, 2 h | Potency, µM, for inactives: max response, negative = inhibition, hits mostly inhibitors | 0.93% of 400,000 active | AID 504847; further: on the % scale 0 is the no-effect control and ±100 the full control effect
Target sequence (P11473 whole entry, looked up): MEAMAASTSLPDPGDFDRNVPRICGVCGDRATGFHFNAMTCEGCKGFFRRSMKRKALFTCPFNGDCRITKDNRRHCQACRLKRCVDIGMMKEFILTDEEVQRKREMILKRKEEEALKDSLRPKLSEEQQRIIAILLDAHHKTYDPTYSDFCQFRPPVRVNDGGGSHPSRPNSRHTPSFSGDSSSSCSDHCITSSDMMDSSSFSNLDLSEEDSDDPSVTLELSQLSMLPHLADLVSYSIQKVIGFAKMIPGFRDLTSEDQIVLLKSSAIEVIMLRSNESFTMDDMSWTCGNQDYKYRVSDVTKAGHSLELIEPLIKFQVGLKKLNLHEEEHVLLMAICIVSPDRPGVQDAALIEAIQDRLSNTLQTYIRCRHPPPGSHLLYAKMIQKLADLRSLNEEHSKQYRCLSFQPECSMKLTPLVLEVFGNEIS
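Compounds are added to VDR with labelled SRC2-3 coactivator peptide and held 2 h at room temperature. Inhibition of the VDR–peptide interaction is then read as a change in fluorescence polarization.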
G9a inh = inhibitors of human histone lysine methyltransferase G9a; Q96KQ7; G9a H3K9 monomethylation, AlphaScreen, 2 h; Potency, µM (doses to about 102 µM), for inactives: at the highest dose activity, negative = inhibition, most hits filed as inhibitors; 8.8% of 350,000 active; further: on the % scale 0 is the no-effect control and ±100 the full control effect; nearly all actives have a fitted effect of over 75% in size
Target sequence (Q96KQ7 913-1193 limits assumed): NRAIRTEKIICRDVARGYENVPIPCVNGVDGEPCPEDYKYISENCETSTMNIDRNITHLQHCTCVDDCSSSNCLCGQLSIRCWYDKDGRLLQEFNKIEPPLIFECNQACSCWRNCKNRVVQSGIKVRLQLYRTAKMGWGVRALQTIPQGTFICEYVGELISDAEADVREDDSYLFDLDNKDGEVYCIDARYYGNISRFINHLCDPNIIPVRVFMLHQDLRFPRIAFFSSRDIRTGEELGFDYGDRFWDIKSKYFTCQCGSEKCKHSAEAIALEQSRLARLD
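Readings reflect AlphaScreen signal from monomethyl-H3K9 antibody detection. HMT at 20 nM; substrate b-H3K9 500 nM; cofactor SAM 20 uM; 2 h RT reaction; compounds tested as titrations in qHTS with 15 min preincubation.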
12-LOX inh = inhibitors of human 12S-lipoxygenase ALOX12. 1.1% of 580,000 active. P18054. purified 12hLO, xylenol orange hydroperoxide absorbance. Potency, µM (top dose mostly 108 µM), without a hit: at the top dose activity change, negative = inhibition, usual class: inhibitors; further: on the % scale 0 is the no-effect control and ±100 the full control effect
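Hydroperoxide product was detected by ferrous iron/xylenol orange as the 573 to 405 nm absorbance ratio. Arachidonic acid at 40 uM (final) was turned over for 30 min at room temperature by 150 nM human 12hLO, pH 7.0 Hepes buffer, after 15 min compound preincubation.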
GRP78 ERSR act = induces the endoplasmic reticulum stress response in human glioma cells; U87-MG GRP78 promoter luciferase reporter, 16 h; Potency, µM, for the others: at the top dose activation, most hits filed as activators; 0.02% of 420,000 active; AID 602332; further: series mostly up to about 76 µM; % of control where 0% means no effect; nearly all actives have a fitted effect of over 35% in size
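Stably transfected U87-MG glioma cells carrying a GRP78-based luciferase sensor; 16 h compound incubation. Luminescence end-point read 10 min after Bright-Glo addition at room temperature.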
Sfp inh = blocks B. subtilis Sfp PPTase activity; Q9F4F7; Biochemical Sfp PPTase activity, qHTS; Potency, µM, for the others: largest response in the series, negative = inhibition, hits mostly inhibitors; 3.5% of 310,000 active;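 further: the enzyme is Sfp with the accession as filed and its product quenches rhodamine fluorescence; 0% = enzyme reaction without inhibitor and -100% = no enzyme wells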
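Reaction rates are the 30-min fluorescence difference (ex 525, em 598 nm) in wells containing 15 nM Sfp, 5 uM rhodamine-CoA and 12.5 uM BHQ-2-YbbR at pH 7.6 with 10 mM MgCl2.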
* hit, by the source's call; ? = inconclusive; / = not tested or not shown; [ ] = remark or other dose. The call rests on the fitted dose curve; in most records, active means well fitted curve in the direction sought with a large enough effect; inconclusive means small, poorly fitted or top-dose-only effect, or another doubt; inactive means no such curve, though single readings can be large; an effect the other way counts as inactive or inconclusive. Potency means the concentration at half of the fitted maximal effect.

SMILES | VDR inh | G9a inh | 12-LOX inh | GRP78 ERSR act | Sfp inh
Cc1cccc2sc(N(CCN(C)C)C(=O)c3ccc4ccccc4c3)nc12 | -15% | 40µM* | 0% | -5% | -2%
CS(=O)(=O)N1CCN(c2ccc(NC(=O)c3cccnc3Cl)cc2)CC1 | 9% | ? | 11% | -2% | 6%
COc1ccc(-c2nc3cnccn3c2Nc2ccc3c(c2)OCO3)cc1 | 20% | 45µM* | 5% | -5% | -16%
Cc1ccc(N2CCN(CCCN3C(=O)C4CCCN4C3=O)CC2)cc1 (stereo not given) | -6% | 8.9µM* | ? | -4% | -28%
COc1ccccc1C(=O)COC(=O)CNC(=O)c1ccc(Br)o1 | 9% | 50µM* | 7% | -3% | /
COc1ccc(C(=O)Oc2ccc(Br)cc2C(=S)N2CCOCC2)cc1 | 25% | 56µM* | -19% | -4% | -6%
N#Cc1c(NC(=O)c2cnn3cccnc23)sc2c1CCCC2 | 3% | 40µM* | -16% | 1% | 45µM*
COc1ccc(Cn2c(=O)sc3ccccc32)cc1 | -2% | 24%[59 µM] | 0% | 2% | -8%
CCCOc1ccccc1NC(=O)/C=C/C(N)=O | 4% | 35µM* | -19% | -12% | -25%
Cc1ccc(N2C(=O)C3C4C=CC(CNC(=S)Nc5ccc(Cl)cc5)(O4)C3C2=O)cc1 (stereo not given) | -26% | 8.9µM* | ? | -1% | 40µM*
COc1ccc(C(=O)Nc2ccccc2N2CCCCC2)cc1S(=O)(=O)NC(C)C | / | / | -4% | / | /
Fc1ccccc1CN1CCC(NCC2CNc3ccnn3C2)CC1 (stereo not given) | / | / | -9% | / | /
CCCn1nnnc1NCc1ccc(N2CCCC2)cc1 | 11% | 3.5µM* | ? | -4% | 1%
CCCc1ccc(/C(C)=N/NC(=O)C2CC2c2ccccc2)cc1 (stereo not given) | / | / | 35% | / | /
Cc1ccc2c(c1)C(=C(C#N)C#N)C(=O)N2CCN1CCOCC1 | 79µM* | / | ? | -4% | -8%
Cn1c(=O)c2c(nc(NCCN)n2Cc2ccc(Br)cc2)n(C)c1=O | / | / | -19% | / | /
COc1ccc(N(CC(=O)Nc2ccc(F)c(F)c2)S(=O)(=O)c2c(C)nn(C)c2C)cc1 | / | / | -21% | / | /
Cc1cc(NC(=O)COC(=O)c2ccc3c(c2)NC(=O)C(C)S3)no1 (stereo not given) | / | / | -8% | / | /
Cc1ccc(-n2c(-c3cnccn3)n[nH]c2=S)c(Br)c1 | 9% | 18µM* | ? | -4% | -5%
Cc1ccccc1NC(=O)CSc1ncnc2ccccc12 | / | / | -7% | / | /
Nc1ccc(Oc2ccc3nc(-c4ccccc4)c(-c4ccc([N+](=O)[O-])cc4)nc3c2)cc1 | 16% | 32µM* | 88% | -4% | 18%
COCc1nc(C2CCN(C(=O)CCc3c[nH]c4ccccc34)C2)no1 (stereo not given) | / | / | 3% | / | /
COc1ccc(Cl)cc1NC(=O)N1CCSc2ccccc21 | / | / | 33% | / | /
CCNC(=O)c1ccc2c(c1)NC(=O)CS2 | / | / | -19% | / | /
COc1ccc(NC(=O)Cn2c(C)cc(=O)c3ccccc32)cc1 | 2% | 17% | 1% | -3% | -2%
SMILES | VDR inh | G9a inh | 12-LOX inh | GRP78 ERSR act | Sfp inh
Cc1cc(-c2ccccc2N)n[nH]1 | 14% | 50µM* | 10% | -2% | 4%
S=C(c1ccc(Br)cc1)N1CCN(Cc2ccccc2)CC1 | ? | / | -24% | -2% | 11µM*
C=CCn1c(N)c(C(=O)NCc2cccnc2)sc1=S | -4% | ? | -15% | -2% | -20%
CCOc1ccccc1OCC(=O)Nc1cc(S(=O)(=O)N2CCCCC2)ccc1N1CCN(CC)CC1 | ? | 3.5µM* | ? | -6% | /
COC1C(=O)N(c2cccc(F)c2)C12CCN(C(=O)c1cccnc1C)CC2 (stereo not given) | / | / | -8% | / | /
CN(C)c1ccc(C=Nc2ccccc2)cc1 | -2% | 23%[59 µM] | 16% | -1% | 14%
O=C(NCCNc1ncccn1)NCc1ccccc1 | / | / | 54% | / | /
Cc1cccc2c(C(=O)NCCc3ccccc3)cc(-c3cccnc3)nc12 | / | / | -5% | / | /
CCOC(=O)c1ccc(N2C(=O)CC(NC3CCN(C(=O)c4cccc(Cl)c4)CC3)C2=O)cc1 (stereo not given) | 10% | 16µM* | / | -3% | -2%
S=c1[nH]nc(-c2ccc3ccccc3n2)n1-c1ccccc1 | -16% | 1.6µM* | ? | -4% | -5%
CCOc1ccc2c(c1)C(C)=CC(C)(C)N2C(=O)Nc1ccccc1F | -7% | ? | ? | 0% | 35µM*
CCCc1ccc(C2Sc3ccccc3NC3=C2C(=O)c2ccccc23)cc1 (stereo not given) | -10% | 7.9µM* | -27% | -6% | /
O=[N+]([O-])c1cc(S(=O)(=O)Nc2ccccc2)ccc1N/N=C/c1sc(Nc2ccccc2)nc1Cl | / | / | 18% | / | /
C=C(C)CSc1nc2c(c(=O)n(C)c(=O)n2C)n1CCCc1ccccc1 | / | / | -29% | / | /
CSCC[C@H](NC(=O)c1ccc(NC[C@@H](N)CS)cc1-c1ccccc1)C(=O)O | 7.9µM* | / | / | 2% | ?
Cn1ncc(Cl)c1C(=O)Nc1cccc(Cl)c1 | ? | 2.8µM* | 0% | -1% | 20µM*
C/C(=C\C=C(C#N)C#N)c1cc(C#N)c(N)o1 | 8% | 20µM* | ? | -4% | -8%
O=C(O)C1CC=CCC1C(=O)N1CCc2ccccc21 (stereo not given) | -14% | 13µM* | ? | -1% | -1%
C=CCN(CC=C)Cc1c(C(=O)N2CCN(C3CCCCC3)CC2)nc2ccccn12 | / | / | -12% | / | /
CCOC(=O)C1=C(C)OC(N)=C(C#N)C1c1ccsc1 (stereo not given) | 18% | 10µM* | -2% | 3% | -2%
Fc1ccc(CN2Cc3[nH]cnc3C[C@H]2c2nc(-c3ccc(F)c(Cl)c3)no2)cc1 | / | / | 21%[176 µM] | / | /
CSc1ccccc1C(=O)Nc1cc(C)ccc1C | -17% | 40µM* | -5% | -1% | 13%
COc1ccc(CNC(=O)CN(C)Cc2ccc(C(C)(C)C)cc2)cc1 | -12% | 40µM* | -28% | -5% | ?
Cc1ccc(CNC(=O)c2ccc3c(c2)NC(=O)C(CS(=O)(=O)Cc2cccc(F)c2)N3)cc1 (stereo not given) | 0% | 6.3µM* | ? | -2% | /
CCCCCCCCCCC(CO)CCCCCCCC (stereo not given) | 3% | 40%[59 µM] | / | -3% | 24%
O=C(Cc1ccc(Cl)cc1)Nc1nnc2n1CCS2 | 0% | ? | 1% | 2% | /
CCOCCCNC(=O)/C=C/c1ccc(OC)cc1 | / | / | 48% | / | /
